Measurements: PubChem BioAssay
Active and inactive are the calls of the source.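 The calls were made as follows, unless noted: active = visually confirmed hit in the image check and inhibition above 20%; inconclusive = visually confirmed hit but inhibition not above 20%; inactive = no visual hit in the image check.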

What was measured:
[1] = inhibitors of TNFa-induced NFkB p65 translocation, primary screen, imaging, HUVEC, MLSMR starter and 10KST1 sets (AID 438;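 active = inhibition above 20% together with a positive visual image hit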;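 also: compound added about 3h40 before a 20 min TNFalpha stimulation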;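 as to inhibition: signal is the nuclear over cytoplasmic p65 intensity ratio per well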); settings: HUVEC TNFa-induced p65 nuclear translocation; cell count: measured here: nuclei count (cytotoxicity indicator), at 2.08 µM; inhibition: at 2 µM, stronger effect = higher value, 0% TNFa-plus-vehicle, 100% no-TNFa wells
[2] = inhibitors of mutant huntingtin aggregation, primary screen, imaging, exon1htt(103Q)mCFP cells, high-content imaging (AID 483;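 active = visual image review flags a hit and inhibition of aggregation exceeds 20%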;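 also: compound exposure lasted 3 days before fixation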;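 as to nuclei count: percent of the per-plate median nuclei count of sample wells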); settings: exon1htt(103Q)mCFP cell line, aggregate imaging, at 2 µM; inhibition of aggregation: stronger effect = higher value; nuclei count: measured here: cell count, toxicity
[3] = inhibitors of E-selectin induction by TNFa, primary screen, imaging, HUVEC, immunofluorescence, MLSMR starter and 10KST1 sets (AID 487); settings: HUVEC TNFalpha-induced E-selectin immunofluorescence imaging, at 2 µM; inhibition: stronger effect = higher value; nuclei count: measured here: cell number, toxicity;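 as to inhibition: signal is fraction of cell area covered by stained E-selectin grains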;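 as to nuclei count: 100% = median nuclei count of all wells on the same plate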
[4] = target: Voltage-gated potassium channel subunit beta-2 (Rattus norvegicus) (UniProt P62483); assay: KvBeta enzyme negative modulators, primary screen, biochemical, NADPH fluorescence (AID 622;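 active = fluorescence slope higher than the sample average by over 3 SD, cut at about -0.22 in these data, passing the limit was not always enough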;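 also: slope of raw intensity against log time taken from 70 to 1610 s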); settings: recombinant KvBeta, 4-cyanobenzaldehyde reduction, at 10 µM, stronger effect = higher value
[5] = target: Voltage-gated potassium channel subunit beta-2 (Rattus norvegicus) (UniProt P62483); assay: KvBeta positive modulators, primary screen, biochemical, NADPH fluorescence (AID 623;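 active = NADPH fluorescence slope more negative than the mean of all samples by about 3 SD, 99.7% confidence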;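 also: fluorescence intensity change per second fitted from 20 to 320 s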); settings: Recombinant KvBeta, NADPH fluorescence decrease slope, 10 min; at 10 µM; stronger effect = lower value
[6] = target: Alpha-2C adrenergic receptor (Homo sapiens) (UniProt P18825); assay: modulators of alpha2C/GIRK thallium flux, primary screen, cell-based, HEK293 alpha2C/GIRK1/2 (AID 624;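 active = fluorescence slope after compound addition differing from the mean of all screened samples at 99.7% confidence, in either direction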;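 also: slope of fluorescence ratio to pre-addition baseline per second over 15 to 24 s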); settings: thallium flux BTC fluorescence, at 10 µM, actives lie on both sides
[7] = inhibitors of Sendai virus-induced IRF3 signaling, primary screen, TLR/RLR signaling modifier project, cell-based, Sendai virus stimulus, luciferase, 10K MLSCN set (AID 602276;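 active = inhibition at or above 50% at 10 µM; inactive = inhibition below 50%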;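 also: firefly luciferase from ISG56 promoter only with Renilla not read in this screen; 0% = Sendai virus plus DMSO and 100% = medium plus DMSO without virus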); settings: HEK293 RL24 IRF3 luciferase reporter, at 10 µM, stronger effect = higher value
[8] = inhibitors of poly I:C-induced TLR3 signaling, primary screen, cell-based, poly I:C stimulus, luciferase, 10K MLSCN set (AID 602277;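 active = inhibition of the reporter signal at or above 50%; inactive = inhibition below 50%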); settings: HEK293-TLR3 RL24 IRF3 luciferase reporter, at 10 µM, stronger effect = higher value

Alpha-2C adrenergic receptor (Homo sapiens), sequence (P18825 whole entry, looked up): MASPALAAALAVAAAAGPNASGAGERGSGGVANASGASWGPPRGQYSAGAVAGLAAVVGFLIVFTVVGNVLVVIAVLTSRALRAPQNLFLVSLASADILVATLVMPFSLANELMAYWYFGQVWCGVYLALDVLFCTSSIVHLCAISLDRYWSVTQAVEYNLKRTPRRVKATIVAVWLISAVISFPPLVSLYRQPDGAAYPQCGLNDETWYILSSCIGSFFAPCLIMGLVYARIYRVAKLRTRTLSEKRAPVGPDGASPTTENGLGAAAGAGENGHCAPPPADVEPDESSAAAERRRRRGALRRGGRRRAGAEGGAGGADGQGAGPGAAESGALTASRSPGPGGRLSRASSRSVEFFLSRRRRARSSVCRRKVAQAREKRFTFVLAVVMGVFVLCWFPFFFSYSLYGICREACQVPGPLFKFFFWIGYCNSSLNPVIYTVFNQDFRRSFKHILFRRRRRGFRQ
Voltage-gated potassium channel subunit beta-2 (Rattus norvegicus), sequence (P62483 whole entry, looked up): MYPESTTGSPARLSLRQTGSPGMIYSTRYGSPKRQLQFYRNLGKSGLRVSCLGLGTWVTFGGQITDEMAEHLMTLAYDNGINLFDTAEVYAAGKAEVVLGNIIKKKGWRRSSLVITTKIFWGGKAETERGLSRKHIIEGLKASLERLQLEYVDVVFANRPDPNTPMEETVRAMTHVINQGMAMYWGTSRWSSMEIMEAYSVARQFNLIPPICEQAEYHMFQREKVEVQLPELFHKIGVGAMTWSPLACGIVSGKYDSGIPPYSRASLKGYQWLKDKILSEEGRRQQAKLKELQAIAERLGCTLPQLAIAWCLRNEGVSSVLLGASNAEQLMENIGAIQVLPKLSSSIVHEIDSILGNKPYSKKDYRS

| Structure (SMILES) | cell count [1] | inhibition [1] | inhibition of aggregation [2] | nuclei count [2] | inhibition [3] | nuclei count [3] | fluorescence slope [4] | NADPH fluorescence slope [5] | slope [6] | inhibition [7] | inhibition [8] |
| --- | --- | --- | --- | --- | --- | --- | --- | --- | --- | --- | --- |
| Cc1cccc2sc(NC(=O)CN(C)S(=O)(=O)c3cccs3)nc12 | 601 | -25.8% (inactive) | -7% (inactive) | 114% | -1.7% (inactive) | 103% | -0.432 (inactive) | 1e-05 (inactive) | 0.00346 (inactive) | -1.84% (inactive) | -8.61% (inactive) |
| Cc1ccc(OCCC(=O)OCC(=O)C(C)(C)C)cc1 | 542 | -8.3% (inactive) | -6.7% (inactive) | 101% | -9.5% (inactive) | 131% | -0.365 (inactive) | -5.3e-05 (inactive) | 0.0062 (inactive) | 12.7% (inactive) | 27.5% (inactive) |
| CN=C(Nc1ccc2c(c1)OCO2)SC1CC(=O)N(c2ccccc2)C1=O (stereo not given) | 699 | 11% (inactive) | 6.4% (inactive) | 95.4% | 7.9% (inactive) | 112% | -0.381 (inactive) | -3.2e-05 (inactive) | 0.00557 (inactive) | 10% (inactive) | 17.2% (inactive) |
| CCN(CC)S(=O)(=O)c1cccc(-c2nnc(SCC(N)=O)n2CCc2ccccc2)c1 | 635 | -4.4% (inactive) | -2.2% (inactive) | 105% | -32.3% (inactive) | 125% | -0.592 (inactive) | -8.5e-06 (inactive) | 0.00663 (inactive) | 7.68% (inactive) | 11.1% (inactive) |
| Cc1c(C(=O)NC2CC2)oc2ccc(S(=O)(=O)N3CCCCCC3)cc12 | 635 | 3.4% (inactive) | -2.5% (inactive) | 92.4% | -102% (inactive) | 116% | -0.508 (inactive) | 4.1e-05 (inactive) | 0.00537 (inactive) | -22.3% (inactive) | -28.3% (inactive) |
| CCC(=O)Nc1cc2nn(-c3ccccc3)nc2cc1Cl | 442 | -2.1% (inactive) | 7.1% (inactive) | 105% | -94.2% (inactive) | 255% | -0.413 (inactive) | -5.9e-07 (inactive) | 0.00584 (inactive) | -10.5% (inactive) | -46.9% (inactive) |
| CS(=O)(=O)N1CCCC(C(=O)NCCCN2CCC(Cc3ccccc3)CC2)C1 (stereo not given) | 679 | -2% (inactive) | 15.3% (inactive) | 89.6% | -139% (inactive) | 111% | -0.602 (inactive) | 2e-05 (inactive) | 0.00628 (inactive) | -7.21% (inactive) | -4.47% (inactive) |
| COc1ccc(Nc2nc(-c3sc(N)nc3C)cs2)cc1 | 661 | -5.8% (inactive) | -10.7% (inactive) | 116% | -75.8% (inactive) | 118% | -0.376 (inactive) | -6.4e-05 (inactive) | 0.0038 (inactive) | -13.1% (inactive) | -17.6% (inactive) |
| CS(=O)(=O)NCCSCc1c(F)cccc1Cl | 270 | 5.5% (inactive) | 0% (inactive) | 106% | -41.6% (inactive) | 96.6% | -0.527 (inactive) | -2.1e-05 (inactive) | 0.00448 (inactive) | 2.63% (inactive) | 0.999% (inactive) |
| CCOCCCNC(=O)CS(=O)(=O)Cc1nc(-c2cccc(OC)c2)oc1C | 558 | -43.9% (inactive) | 16% (inactive) | 65.2% | -6.1% (inactive) | 97.9% | -0.596 (inactive) | 4.7e-07 (inactive) | 0.00578 (inactive) | 12.4% (inactive) | 33.7% (inactive) |
| O=C(CN1CCN(c2nc(-c3ccc(F)cc3)cs2)CC1)NCc1ccc2c(c1)OCO2 | 491 | 9.9% (inactive) | 5.2% (inactive) | 108% | -34.5% (inactive) | 107% | -0.582 (inactive) | -2.2e-05 (inactive) | 0.00522 (inactive) | 16.7% (inactive) | 17.8% (inactive) |
| O=C(Nc1ccc(Cc2ccc(NC(=O)N3CCOCC3)cc2)cc1)N1CCOCC1 | 494 | -2% (inactive) | 15.7% (inactive) | 61.1% | 30.5% (inactive) | 82.3% | -0.416 (inactive) | -2.3e-05 (inactive) | 0.0036 (inactive) | 0.542% (inactive) | -1.84% (inactive) |
| COc1ccccc1CNC(=O)C1CCCN(S(=O)(=O)c2cccc3cccnc23)C1 (stereo not given) | 783 | -5.1% (inactive) | -33.4% (inactive) | 102% | -38.9% (inactive) | 108% | -0.592 (inactive) | -5.8e-05 (inactive) | 0.00706 (inactive) | 3.46% (inactive) | 26.9% (inactive) |
| CCN1CCN(C(=O)C2CCN(C(=O)c3cc4sccc4n3CC)CC2)CC1 | 642 | -12.2% (inactive) | 4.1% (inactive) | 85.3% | -25.4% (inactive) | 115% | -0.556 (inactive) | -4.1e-05 (inactive) | 0.00649 (inactive) | 12.4% (inactive) | 45.3% (inactive) |
| O=C(Cn1nc(Cc2ccncc2)c2ccccc2c1=O)N1CCN(C(=O)c2ccco2)CC1 | 780 | -7.3% (inactive) | -29.3% (inactive) | 110% | -15.2% (inactive) | 112% | -0.58 (inactive) | -2.7e-05 (inactive) | 0.0062 (inactive) | -0.346% (inactive) | 21.1% (inactive) |
| CCC(Sc1nc2sc(C(=O)OC)c(C)c2c(=O)n1N)C(=O)NCC1CCCO1 (stereo not given) | 477 | 7.5% (inactive) | -2.8% (inactive) | 117% | 12% (inactive) | 98.2% | -0.592 (inactive) | -6.1e-05 (inactive) | 0.00714 (inactive) | 7.5% (inactive) | 11.6% (inactive) |
| COc1ccc(CN(C(=O)c2cccs2)c2nccs2)cc1OC | 457 | 3.9% (inactive) | -1.2% (inactive) | 112% | -60.6% (inactive) | 111% | -0.458 (inactive) | -3e-05 (inactive) | 0.00675 (inactive) | -2.48% (inactive) | 21.6% (inactive) |
| CCN(CC)CCCNS(=O)(=O)c1ccc(OC)cc1 | 460 | 0.5% (inactive) | -18% (inactive) | 110% | -61.5% (inactive) | 134% | -0.429 (inactive) | -0.000105 (inactive) | 0.00623 (inactive) | 13.6% (inactive) | 27.9% (inactive) |
| COc1cc(C)c(-c2cc(C(=O)O)c(C)o2)cc1C(C)C | 451 | -7.7% (inactive) | -1.5% (inactive) | 95.9% | -99% (inactive) | 130% | -0.416 (inactive) | 6.3e-06 (inactive) | 0.00528 (inactive) | 12.3% (inactive) | 17.2% (inactive) |
| Cc1cccc2sc(NC(=O)Cn3cccc3)nc12 | 518 | -1.1% (inactive) | -6.6% (inactive) | 59.1% | -13.1% (inactive) | 100% | -0.603 (inactive) | -2.8e-05 (inactive) | 0.0115 (active) | -3.68% (inactive) | -14% (inactive) |
